Screening results deposited in PubChem by National Center for Advancing Translational Sciences (NCATS).
Most compounds without a hit are left out; they make up all but 2.8% or so of the library.
GLP1R cytotox – cytotoxic in the GLP-1 receptor inverse agonist counter-screen | HEK293 cAMP-luciferase reporter cells, luminescence, 24 h | Potency, µM (titrated, usually from 38.3 µM), for the others: at the top dose activity change, negative = inhibition, hits mostly inhibitors | hit rate 0.13% among 410,000 | AID 624418;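 further: loss of luciferase light is scored as toxicity; potency means the concentration at half of the fitted maximal effect; on the % scale 0 is the no-effect control and ±100 the full control effect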
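Seeding density was 200 cells/uL; after overnight-length (12 h) culture, 23 nL compounds went on for 24 h at 37 °C. Readout used a luciferase detection reagent, luminescence taken after 12 min at room temperature.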
GLP1R inv ag – GLP-1 receptor (human) inverse agonism; P43220; HEK293 GLP-1R CRE-luciferase, luminescence, 24 h; GLP-1R form is constitutively active; Potency, µM (top dose mostly 38.3 µM), for the others: at the top dose activity change, negative = inhibition, most hits filed as inhibitors; hit rate 1.6% among 410,000; AID 624417; further: potency means the concentration at half of the fitted maximal effect; on the % scale 0 is the no-effect control and ±100 the full control effect; nearly all actives have a fitted effect of over 55% in size
Target sequence (P43220 whole entry, looked up): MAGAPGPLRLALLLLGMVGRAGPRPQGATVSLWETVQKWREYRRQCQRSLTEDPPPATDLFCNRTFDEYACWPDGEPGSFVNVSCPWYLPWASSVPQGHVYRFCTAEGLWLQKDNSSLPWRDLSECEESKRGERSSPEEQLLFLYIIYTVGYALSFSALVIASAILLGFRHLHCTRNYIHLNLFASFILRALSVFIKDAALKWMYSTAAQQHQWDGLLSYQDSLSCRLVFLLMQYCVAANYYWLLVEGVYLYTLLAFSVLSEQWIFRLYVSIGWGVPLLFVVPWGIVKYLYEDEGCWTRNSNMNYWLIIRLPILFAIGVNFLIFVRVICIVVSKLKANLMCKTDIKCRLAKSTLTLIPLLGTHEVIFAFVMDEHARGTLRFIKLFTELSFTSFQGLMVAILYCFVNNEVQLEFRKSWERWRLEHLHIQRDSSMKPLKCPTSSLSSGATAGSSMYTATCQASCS
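HEK293 cells stably co-expressing a cAMP-responsive luciferase reporter and constitutively active GLP-1R were seeded, incubated 12 h, then exposed to compounds for 24 h at 37 C. Luminescence was read 12 min after detection reagent; inverse agonists lower signal.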
GLS inh – glutaminase GLS (human) inhibition. O94925. hit rate 0.21% among 410,000. GLS enzymatic activity, qHTS titration. Potency, µM (doses to about 45.5 µM), for the others: at the top dose activity change, negative = inhibition, usual class: inhibitors. AID 624170; further: potency means the concentration at half of the fitted maximal effect; on the % scale 0 is the no-effect control and ±100 the full control effect
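Enzyme dispensed in phosphate buffer (45 mM, pH 8.2, 0.02% Tween-20), compounds pinned in, then 1 mM L-glutamine solution and the glutamate oxidase–HRP–Amplex Red mix added; fluorescence read immediately and again after 30 min at room temperature.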
hERG WT inh – inhibitors of human wildtype KCNH2 potassium channel. U2OS, BacMam KCNH2, thallium flux FluxOr; stronger effect = lower value. activity change, % at 1.84 µM. hit rate 0.37% among 340,000. AID 720551;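 active means maximum activity change below -70%; inconclusive means maximum activity change between -70% and -50%; inactive means maximum activity change above -50%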; further: on the % scale 0 is the no-effect control and ±100 the full control effect
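U2OS cells transduced with wild-type KCNH2 virus are loaded with FluxOr dye for 45 min, and thallium flux is measured in kinetic reads before and after stimulation buffer. Rate constants are normalized to DMSO controls.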
KCNH2 3.1 block – blocks the human KCNH2 3.1 channel isoform; U2OS KCNH2 3.1, thallium flux FluxOr; stronger effect = lower value; activity change, % (tested at about 1.8 µM); hit rate 0.95% among 340,000; AID 720553;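 active means maximum activity change below -70%; inconclusive means maximum activity change from -70% to -50%; inactive means maximum activity change above -50%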;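 further: thallium influx rate constant from kinetic fluorescence after stimulation buffer; on the % scale 0 is the no-effect control and ±100 the full control effect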
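Thallium flux via FluxOr fluorescence (Red40 quencher, 45 min loading) in U2OS cells virally expressing the KCNH2 3.1 isoform (1.77 x 10^8 /mL virus, overnight at 37 C). Rate constants from 2-min kinetic reads post-stimulation, normalised to positive and negative controls.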
GLP-1R agonist – GLP-1 receptor (human) agonism; P43220; HEK293 GLP-1R CRE-luciferase, luminescence, 4-6 h; cells express a hypersensitive GLP-1R form; Potency, µM (titrated, usually from 45.6 µM), for inactives: at the top dose activation, hits mostly activators; hit rate 0.007% among 380,000; AID 624172; further: potency means the concentration at half of the fitted maximal effect; % of control where 0% means no effect
* hit, by the source's call; ? = inconclusive; . = no result shown; ! = a repeat was not active; [ ] = dose if it differs, or a comment. Unless noted, the call rests on the fitted dose curve; in most records, active means well fitted curve in the direction sought with a large enough effect; inconclusive means small, poorly fitted or top-dose-only effect, or another doubt; inactive means no such curve, though single readings can be large; an effect the other way counts as inactive or inconclusive.

SMILES	GLP1R cytotox	GLP1R inv ag	GLS inh	hERG WT inh	KCNH2 3.1 block	GLP-1R agonist
COc1ccc(-c2cc(C#N)nc(Oc3ccc(Cl)cc3)n2)cc1	2.3%	-25.6%	-4.3%	42.7	-23.8	1.0%
COc1ccc(-c2cc(C#N)nc(Cl)n2)cc1	?	109.9%	-4.3%	-5.8	-80.2*	-6.2%
CC12CC3(C)CC(C)(C1)CC(NC(=O)N1CCCC1)(C2)C3	-21.9%	10µM*	-15.3%	2.0	-16.4	-5.0%
CCc1cc2c3c([nH]c2cc1S(=O)(=O)NCCCOC)CC(C)(C)CC3=O	4.1%	-4.8%	2.2%	-4.7	18.6	2.4%
COc1ccc(C(C)=O)cc1COC(=O)C1CC(=O)N(Cc2ccccc2)C1 (centres undefined)	7.9%	8.6%	1.2%	-18.6	4.6	13.5%
CC(C)CCNC(=O)c1ccc2c(c1)nc1n2CCCCC1	1.1%	6.31µM*	1.7%	.	.	.
COc1ccc(CCNC(=O)c2c(C)nn(-c3ccc(F)cc3)c2-n2cccc2)cc1OC	-20.8%	?	-5.5%	.	.	10.2%
CC1(c2ccccc2)O[C@@H]2C[C@H]3[C@@H]4CCC5=CC(=O)C=C[C@]5(C)[C@@]4(F)[C@@H](O)C[C@]3(C)[C@]2(C(=O)CO)O1 (some centres undefined)	2.1%	7.94µM*	0.0%	1.1	-11.6	3.6%
CCN(CC(=O)Nc1c(F)cccc1F)C(=O)c1cc(C)nc2ccccc12	5.3%	-13.3%	0.9%	-71.8*	5.0	4.7%
CN(Cc1ccccc1)C(=O)CN1C(=O)COc2ccc(S(=O)(=O)N3CCCC3)cc21	-9.1%	-10.6%	-2.5%	1.4	-24.4	-0.8%
CN(C1CCS(=O)(=O)C1)S(=O)(=O)c1ccccc1 (centres undefined)	-12.2%	12.7%	15.8µM*	3.7	3.0	11.2%
COc1cc(-c2cc(=O)c3c(O)c(OC)c(OC)c(O)c3o2)ccc1O	0.3%	33.4%	2.82µM*	-2.7	10.4	20.9%
COc1cccc(N2CCN(C(=O)Cn3ncc4c3-c3ccccc3OC4)CC2)c1	1.1%	-19.6%	1.8%	.	.	.
COc1ccc(NS(=O)(=O)c2cccc(C(=O)NCC(c3ccccc3)N(C)C)c2)cc1 (centres undefined)	22.3%	-20.3%	16.5%	2.4	0.6	0.5%
c1ccc(-c2cc3ccccc3nc2N2CCCC2)cc1	5.5%	2.51µM*	6.4%	-15.3	-13.7	-1.4%
COc1ccc2c(c1)c1c(c(=O)n(-c3ccccc3C)c(=O)n1Cc1cccc(C(F)(F)F)c1)n2C	1.3%	-1.2%	-6.1%	.	.	0.4%
CN(C)C(=O)N1CCC(C(=O)NCc2ccc(F)cc2Cl)CC1	2.3%	-24.2%	0.2%	-12.6	-4.5	-1.2%
CC(=O)c1cccc(NC(=S)NC2CCCCC2)c1	-4.1%	26.6%	-6.2%	-3.4	1.9	1.3%
CCCCOc1ccc(C(=O)Nc2ccc3c(c2)N(C(C)=O)CCC3)cc1	9.6%	1.12µM*	-9.6%	.	.	.
COC(=O)c1sccc1S(=O)(=O)N(CC(=O)Nc1cc(F)ccc1F)c1ccc(C)c(C)c1	0.9%	?	6.1%	.	.	.
O=C(NCCC(=O)N1CCN(c2ccccn2)CC1)c1ccc([N+](=O)[O-])cc1	0.0%	-15.7%	-3.5%	10.4	-0.3	-3.9%
COc1cc2nc(Nc3cccc(C)c3)nc(N)c2cc1OC	0.0%	?	-3.9%	.	.	.
CCCc1nc2c(=O)n(C)c(=O)nc-2n(C)n1	?	?	2.7%	-10.1	-7.5	-4.7%
COc1ccccc1C(=O)OCC(=O)NC12CC3CC(CC(C3)C1)C2	11.4%	10µM*	-14.5%	12.2	-4.9	11.9%
CC1(C)Cc2cccc(OCC(=O)N3CCN(c4cccc(Cl)c4)CC3)c2O1	1.9%	?	-7.4%	-8.7	-11.6	5.4%
SMILES	GLP1R cytotox	GLP1R inv ag	GLS inh	hERG WT inh	KCNH2 3.1 block	GLP-1R agonist
OC(CN1CCCCCC1)CN(c1ccccc1)c1ccccc1 (centres undefined)	17.8%	?	18.6%	50.8	?	7.0%
COc1ccc2[nH]c(-c3ccc(C)cc3)cc(=O)c2c1	0.0%	3.16µM*	2.3%	-1.7	1.4	-4.2%
C=C1CCN([C@@H](CC(C)C)C(=O)NCCC(C)C)S(=O)(=O)c2ccccc21	2.7%	?	1.1%	-1.9	-75.1*	6.4%
COc1ccc(-c2cc(C#N)nc(NN)n2)cc1	-5.9%	?	17.8µM*	-4.2	1.3	-3.6%
CC(C)(C)n1nnnc1C(c1ccc(C(F)(F)F)cc1)N(Cc1ccc(F)cc1)Cc1ccco1 (centres undefined)	4.0%	?	-5.4%	-12.8	-2.9	-15.1%
CCc1ccc(NCc2cc3ccc(OC)cc3n(CC(=O)Nc3ccccc3OC)c2=O)cc1	-4.6%	?	0.5%	.	.	7.9%
CN1CCN(c2ccc(Cl)cc2NC(=O)c2ccc(=O)n(C)n2)CC1	3.1%	10µM*	-11.3%	6.1	3.9	-2.9%
OCC1(Cc2ccc(Cl)cc2)CCN(Cc2ccc(Oc3ncccn3)cc2)CC1	-9.5%	10µM*	2.1%	37.2	-3.3	3.0%
CCn1c2ccccc2c2cc(CNCc3ccc(OC)cc3OC)ccc21	?	7.94µM*	-5.8%	21.1	-46.2	1.0%
FC(F)Oc1ccc(NC(=S)NC2CCCCCCC2)cc1	-15.6%	4.47µM*	1.6%	-4.7	-33.0	1.2%
Nc1ccc(N)c([N+](=O)[O-])c1	.	.	.	.	.	0.5%[96 µM]
Cn1nc(C(F)(F)F)c(-c2ccc(Br)cc2)c1NC(=O)c1ccco1	-11.5%	7.08µM*	3.3%	0.3	30.5	-5.0%
CSc1ccccc1OCc1cc(C(=O)NCCN2CCCc3ccccc32)no1	-1.8%	?	-0.7%	-1.3	-8.0	4.6%
Cc1ccc2nc(SCC(=O)N(C)C3CCS(=O)(=O)C3)[nH]c2c1 (centres undefined)	11.8%	5.7%	-3.7%	0.2	-197.6*	-5.3%
COc1ccc(N2CCN(c3oc(COc4ccc(Cl)cc4)nc3C#N)CC2)cc1	0.5%	?	17.0%	16.4	-24.1	-5.8%
C#CCCOC(=O)N1C2=NC(C(=O)OC)=C(C(=O)OC)[C@@H]3N(Cc4ccccc4)c4ccccc4[C@]23C[C@H]1C(=O)OC	-11.0%	-31.6%	2.8%	-3.2	-135.7*	2.8%
Cn1cnnc1SCC(=O)Nc1sc2c(c1C(N)=O)CCC2	-18.9%	-0.6%	-32.2%	-284.2*	-22.1	2.1%
